D3 ag = agonists of human D3 dopamine receptor; D3R DiscoveRx beta-arrestin cells, luminescence, 90 min; max activation, %; 410,000 compounds, 0.58% hits; AID 652048; in the data active = max activation above about 30%; also: 0% is about no effect
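Agonist mode: compounds and dopamine controls were applied to plated cells for 90 min at 37 degrees C after an overnight attachment at 1500 cells/well. Luminescent read-out followed 30 - 60 minutes at room temperature with DiscoveRx detection reagent.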
D3 antag = D3 dopamine receptor (human) antagonism; P35462; D3R cells, DiscoveRx beta-arrestin luminescence, antagonist mode; active compounds read low; max response, negative = inhibition, %; 360,000 compounds, 2.5% hits; AID 652054; in the data active = max response below about -50%; inconclusive = no clear call, values can overlap the other calls; also: % is scaled to controls: 0 for no effect and ±100 for the full control effect
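Cells expressing the human receptor were seeded at 1500 cells/well, incubated overnight at 37 degrees C in 5% CO2, then exposed to library compounds with dopamine controls for 90 minutes at 37 degrees C before luminescent detection.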
IL-1B inflam inh = blocks inflammasome-driven IL-1 beta release. 360,000 compounds, 4.7% hits. activity change, % at 57.5 µM. THP-1 LPS/ATP IL-1B secretion, AlphaLISA, 16 h; active compounds read low; in the data active = activity change below about -50%; inconclusive = mostly about -30% to -49%; also: % is scaled to controls: 0 for no effect and ±100 for the full control effect
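THP-1 cells pretreated 1 hr with compounds (up to 57.5 uM final), then stimulated with LPS (250 ng/mL final) plus ATP (1.25 mM final); secreted IL-1B measured by AlphaLISA after 16 hr, decreased signal indicating inhibition.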
DT40 TDP1 no CPT = qHTS for Inhibitors of human tyrosyl-DNA phosphodiesterase 1 (TDP1): qHTS in cells in absence of CPT | DT40 Tdp1-/- hTDP1 cells, no CPT, ATP luminescence, 48 h | Potency, µM (highest dose often 46.2 µM), for the others: top-dose activity change, negative = growth inhibition, most hits filed as inhibitors | 420,000 compounds, 15% hits | AID 686978, 2013; also: potency is read from the fitted curve at half-maximal effect; % is scaled to controls: 0 for no effect and ±100 for the full control effect; nearly all actives have a fitted effect of over 55% in size
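Stably hTDP1-transfected Tdp1-null chicken DT40 cells were treated with library compounds minus camptothecin and grown for at least 48 hr at 37 °C, after which cellular ATP was quantified by luminescence.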
ClpP mod = qHTS Assay for Activators of ClpP. purified B. subtilis ClpP, FRET peptide cleavage, 20 min. Potency, µM (titrated, usually from 57.5 µM), for inactives: at the highest dose activity change, negative = active. ATP-dependent Clp protease proteolytic subunit (Bacillus subtilis (strain 168)), P80244. 340,000 compounds, 1.9% hits; active = well fitted falling curve with a large enough effect; inconclusive = small, poorly fitted or top-dose-only effect; inactive = no such curve, though single readings can be large or run the other way; also: potency is read from the fitted curve at half-maximal effect; the source files actives as falling curves though it sought activators and does not explain the sign; nearly all actives have a fitted effect of over 65% in size
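ClpP 10 microg/mL final, pH 8 Tris/KCl buffer with BSA, glycerol, Tween-20; compound pinned in; FRET-FV substrate; RT 20 min; Ex320/Em430; ΔFRET vs ADEP 5.8 microM, DMSO, no enzyme.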
TDP1 cell CPT = growth inhibition of DT40 Tdp1-/-;hTDP1 cells with camptothecin (screen for TDP1 inhibitors); chicken DT40 Tdp1-/-;hTDP1 cells + 20 nM CPT, ATP luminescence, 48 h; Potency, µM (titrated, usually from 46.2 µM), without a hit: at the top dose activity change, negative = growth inhibition, usual class: inhibitors; 420,000 compounds, 12% hits; AID 686979; also: potency is read from the fitted curve at half-maximal effect; % is scaled to controls: 0 for no effect and ±100 for the full control effect; nearly all actives have a fitted effect of over 55% in size
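Cell growth measured by CellTiter-Glo luminescence after a minimum 48 h, 37 C compound exposure with 20 nM CPT in Tdp1-knockout DT40 cells stably expressing hTDP1, seeded 400/well; qHTS titration format.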
* = called active by the depositor; [ ] = remark or other dose. A selection: hits, their analogues and other compounds. The true share with any hit is near 21%. Unless noted, calls follow the shape of the dose curve; as a rule, active = well fitted inhibition curve with a large enough effect; inconclusive = small, poorly fitted or top-dose-only effect; inactive = flat fitted curve, though single readings scatter.

Screening COc1ccc(-c2cnc3c(NC(C)=O)cc(-c4cc(F)ccc4OC)cn23)cc1OC returned D3 ag 5, D3 antag 18, IL-1B inflam inh -2, DT40 TDP1 no CPT 5.8µM*, ClpP mod -16% and TDP1 cell CPT 5.2µM*.
Screening Cc1ccc(C)c(NC(=O)COC(=O)c2cccc(S(=O)(=O)N3CCCC3)c2)c1 returned D3 ag -1, D3 antag -12, IL-1B inflam inh 14, DT40 TDP1 no CPT -19%, ClpP mod -1% and TDP1 cell CPT -7%.
For CC(=O)NCCC1CCN(C(=O)c2cc(COc3ccc(C)nc3)on2)CC1 the results were D3 ag 9, D3 antag 7, IL-1B inflam inh 21, DT40 TDP1 no CPT -25%, ClpP mod -1% and TDP1 cell CPT inconclusive.
Screening CC(C)C[C@H]1CNC(=O)C(=O)N1C[C@H]1CCCN1C[C@H](CC(C)C)N1C[C@H](Cc2ccccc2)N(CC2CCCCC2)C(=O)C1=O returned D3 ag 4, D3 antag 3, IL-1B inflam inh 9, DT40 TDP1 no CPT 3%, ClpP mod -1% and TDP1 cell CPT -2%.
Screening O=C(O)c1nn(CC(=O)N2CCCCCC2)c(=O)c2ccccc12 returned D3 ag 3, D3 antag 2, IL-1B inflam inh 16, DT40 TDP1 no CPT 8%, ClpP mod 28µM* and TDP1 cell CPT 6%.
Screening CCOC(=O)N1CCN(C(=O)C(NC(=O)c2ccc(C(C)(C)C)cc2)C(C)C)CC1 (centres undefined) returned D3 ag -14, D3 antag 0, IL-1B inflam inh 0, DT40 TDP1 no CPT 2.3µM*, ClpP mod 0% and TDP1 cell CPT 8.2µM*.
Screening COc1ccc(OC)c(NC(=O)COc2ccc(S(=O)(=O)N3CCCC3)cc2)c1 returned D3 ag 7, D3 antag 12, IL-1B inflam inh 11, DT40 TDP1 no CPT inconclusive and TDP1 cell CPT -4%.
`O=C(NCc1ccco1)c1ccc2c(c1)N(Cc1ccccc1)CCS2` gave D3 ag -2, D3 antag -20, IL-1B inflam inh inconclusive, DT40 TDP1 no CPT -12%, ClpP mod 4% and TDP1 cell CPT -14%.
Cc1csc2nc(O)c(C(=O)NCc3ccc4c(c3)OCO4)c(=O)n12 was read as D3 ag -13, D3 antag -20, IL-1B inflam inh 0, DT40 TDP1 no CPT 23µM* and TDP1 cell CPT inconclusive.
CCN1CCc2nc3sc(C(=O)c4ccc(F)cc4)c(N)c3cc2C1 was read as D3 ag 4, DT40 TDP1 no CPT 23µM*, ClpP mod -7% and TDP1 cell CPT inconclusive.
Screening Cc1ccccc1NC(=O)/C(=C/c1ccccc1)c1ccccc1 returned D3 ag 3, D3 antag 2, IL-1B inflam inh 1, DT40 TDP1 no CPT 12µM*, ClpP mod 0% and TDP1 cell CPT 21µM*.
C(=N\Nc1ccc2nncn2n1)/c1ccccn1 was read as D3 ag 16, D3 antag 2, DT40 TDP1 no CPT 23µM* and TDP1 cell CPT 12µM*.
For O=S(=O)(c1ccc(Br)cc1)c1nnn2c1nc(NCCc1ccccc1)c1sccc12 the results were D3 ag -6, DT40 TDP1 no CPT inconclusive, ClpP mod inconclusive and TDP1 cell CPT inconclusive.
Screening Cc1ccc(-c2nnc(-c3ccc(Br)cc3)o2)o1 returned D3 ag -26, D3 antag 24, IL-1B inflam inh -5, DT40 TDP1 no CPT -11%, ClpP mod 32µM* and TDP1 cell CPT -16%.
For COc1cccc(NC(=O)CN(C)C(=O)c2ccc(COc3ccccc3)cc2)c1 the results were D3 ag 2, D3 antag -6, IL-1B inflam inh 9, DT40 TDP1 no CPT 16µM*, ClpP mod 1% and TDP1 cell CPT inconclusive.
Cc1ccc(C)c2c1CCC(=Cc1ccccc1[N+](=O)[O-])C2=O was read as D3 ag 2, D3 antag 2, IL-1B inflam inh -12, DT40 TDP1 no CPT inconclusive, ClpP mod 0% and TDP1 cell CPT inconclusive.
For CC1CC(C)CN(C(=O)c2cc3cc(Br)cc(Br)c3o2)C1 (centres undefined) the results were D3 ag 2, D3 antag -4, IL-1B inflam inh -70*, DT40 TDP1 no CPT inconclusive, ClpP mod -3% and TDP1 cell CPT -2%.
`Cc1ccc([C@H]2N[C@]3(CCCN(Cc4cccn4C)C3=O)[C@H]3C(=O)N(C)C(=O)[C@@H]23)cc1` gave D3 ag -7, D3 antag inconclusive, IL-1B inflam inh -9, DT40 TDP1 no CPT inconclusive, ClpP mod -1% and TDP1 cell CPT inconclusive.
Screening Cc1ccc(NC(=O)CN2C(=O)CSc3ccc(S(=O)(=O)N(C)C)cc32)cc1C returned D3 ag -13, DT40 TDP1 no CPT inconclusive, ClpP mod -1% and TDP1 cell CPT 16µM*.
Cc1cc(C(F)(F)F)n2[nH]c(=O)c(N=Nc3ccccc3)c2n1 was read as D3 ag 2, D3 antag -15, IL-1B inflam inh 11, DT40 TDP1 no CPT -4% and TDP1 cell CPT 1%.
`Cc1cc(Br)cn2c(Cc3ccccc3C(F)(F)F)c(-c3ccccc3)nc12` gave D3 ag 0, D3 antag 25, IL-1B inflam inh 43, DT40 TDP1 no CPT inconclusive, ClpP mod 1% and TDP1 cell CPT inconclusive.
`O=C(COc1cccc(-n2cnnn2)c1)Nc1ccc([N+](=O)[O-])cc1` gave D3 ag -10, D3 antag -15, IL-1B inflam inh 28, DT40 TDP1 no CPT -13% and TDP1 cell CPT -7%.
Screening Cc1ccc(S(=O)(=O)N(C)C)cc1NC(=O)COC(=O)CSc1ccccc1 returned D3 ag 2, D3 antag -17, IL-1B inflam inh 2, DT40 TDP1 no CPT -4%, ClpP mod -4% and TDP1 cell CPT 8%.
`Nc1c(C(=O)NCC2CCCO2)c2nc3ccccc3nc2n1-c1ccccc1` (centres undefined) gave D3 ag 7, D3 antag 22, IL-1B inflam inh 0, DT40 TDP1 no CPT 16µM*, ClpP mod 16µM* and TDP1 cell CPT 16µM*.
`CC(C)(C)S(=O)(=O)N1C[C@@H]2CC/C=C\C/C(c3ccccc3)=C\2[C@H]1CCO` gave D3 ag 3, D3 antag 8, IL-1B inflam inh -1, DT40 TDP1 no CPT inconclusive, ClpP mod 2% and TDP1 cell CPT inconclusive.

Bioassay records as filed in PubChem BioAssay.
